Values without a mark were called inactive. Inconclusive results are not listed. Calls of active or inactive are those of the source. Unless noted, the call rests on the fitted dose curve; in most records, active means well fitted curve in the direction sought with a large enough effect in the repeat runs; inconclusive means weak or mixed curves; inactive means no such curve, though single readings can be large; an effect the other way counts as inactive or inconclusive.

For assay [1], the target named is Luciferin 4-monooxygenase (Photinus pyralis) (UniProt P08659). Briefly: qHTS assay to identify small molecule inhibitors of firefly luciferase (AID 1224835). Further: nearly all actives have a fitted effect of over 25% in size. Further: potency means the concentration at half of the fitted maximal effect. In short, it runs like this:
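Inhibition of purified Photinus luciferase is measured by luminescence. Substrate levels (D-luciferin, ATP) sit at their KM values. Each compound is tested in a concentration series.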
(In general: Quantitative high-throughput screening tests each substance at several concentrations.)

A short description of assay [2]: qHTS assay to identify small molecule agonists of the constitutive androstane receptor (CAR) signaling pathway - cell viability counter screen (AID 1224836). Further: nearly all actives have a fitted effect of over 45% in size. In short, it runs like this:
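Counter screen multiplexed with the CAR reporter readout: HepG2 cells co-transfected with hCAR and the CYP2B6-2.2kb construct receive a 15-concentration compound series and 0.75 uM PK11195 (final), then CellTiter-Fluor fluorescence is read after 23 h.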

A short description of assay [3]: qHTS assay to identify small molecule antagonists of the constitutive androstane receptor (CAR) signaling pathway - cell viability counter screen (AID 1224837). Further: nearly all actives have a fitted effect of over 45% in size. In short, it runs like this: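 HepG2 cells stably carrying hCAR and CYP2B6-2.2kb reporter, stimulated with 50 nM CITCO and compounds at 15 concentrations for 23 h at 37 C. Viability measured by CellTiter-Fluor fluorescence.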

Assay [4] addresses Nuclear receptor subfamily 1 group I member 3 (Homo sapiens) (UniProt Q14994). Briefly: qHTS assay to identify small molecule antagonists of the constitutive androstane receptor (CAR) signaling pathway (AID 1224838). Further: nearly all actives have a fitted effect of over 40% in size. In short, it runs like this: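 HepG2 cells stably carrying hCAR and a CYP2B6-2.2kb luciferase reporter, seeded 4 hrs before compound (15 concentrations). Stimulated with 50 nM CITCO for 24 hr at 37 C. ONE-Glo luminescence read after 30 min at room temperature.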

Assay [5] has the same target. Briefly: qHTS assay to identify small molecule agonists of the constitutive androstane receptor (CAR) signaling pathway (AID 1224839). Further: nearly all actives have a fitted effect of over 15% in size. Further: potency means the concentration at half of the fitted maximal effect. In short, it runs like this: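 A 15-concentration quantitative screen uses HepG2 cells co-transfected stably with human CAR and CYP2B6-2.2kb reporter. Treatment lasts 24 h with 0.75 uM PK11195 final present; ONE-Glo luminescence is the signal.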

Assay [6] is described as follows: qHTS assay to identify small molecule antagonists of the estrogen related receptor signaling pathway with the pleiotropic PPARgamma coactivator (PGC) from Tox21 10K library - cell viability counter screen (AID 1224840; active means well fitted cell-killing curve with a large enough effect in the repeat runs, not every such curve was filed as active; further: nearly all actives have a fitted effect of over 40% in size). In outline:
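PGC/ERR cells (2,000/well) plated 6 h, then compound-treated for 17.5 h at 37 C. Viability measured by CellTiter-Fluor fluorescence after 30 min at 37 C, multiplexed with the pathway assay.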

The nature of assay [7]: qHTS assay to identify small molecule antagonists of the estrogen related receptor signaling pathway with the pleiotropic PPARgamma coactivator (PGC) from Tox21 10K library (AID 1224841; call rule not given here; further: actives are mostly falling curves and most rising ones were filed inactive; nearly all actives have a fitted effect of over 50% in size). In outline: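 PGC/ERR cell line, 2,000 cells/well, pre-incubated 6 hours at 37 C, then exposed to compounds for 18 hours at 37 C; luciferase read with One-Glo luminescence after 30 min at room temperature.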

Assay [8] in a line: qHTS assay to identify small molecule agonists of the estrogen related receptor signaling pathway with the pleiotropic PPARgamma coactivator (PGC) from Tox21 10K library (AID 1224842). Further: nearly all actives have a fitted effect of over 15% in size. In outline:
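Luminescence from One-Glo (30 min, room temperature) measured after PGC/ERR cells had 18 h at 37 C with pinned compound (23 nL in DMSO). Cells had been seeded at 2,000 per well and pre-incubated 6 h.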

Assay [9] concerns the target Thyrotropin receptor (Homo sapiens) (UniProt P16473). Briefly: qHTS assay to identify small molecule agonists of the thyroid stimulating hormone receptor (TSHR) signaling pathway (AID 1224843; calls by dose curve; further: nearly all actives have a fitted effect of over 45% in size). In outline: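 HEK293 cells stably bearing the thyrotropin receptor were plated at 800 cells/well and challenged with compound (30 min, RT). Accumulated cAMP was quantified via cAMP-d2 competing for cryptate-tagged antibody.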

Assay [10] in a line: qHTS assay to identify small molecule agonists of the hypoxia (HIF-1) signaling pathway - cell viability counter screen (AID 1224844; calls by dose curve; further: nearly all actives have a fitted effect of over 50% in size). In short, it runs like this: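 HRE-bla ME-180 cells, 2,000/well in 0.5% dialyzed FBS medium, treated 17 h at 37C with compounds. Viability read in the same wells as the bla reporter, by CellTiter-Glo luminescence after 30 min at room temperature.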

Assay [11] in a line: qHTS assay to identify small molecule agonists of H2AX (AID 1224845; active means well fitted activation curve with a large enough effect in the signal ratio in the repeat runs, not every such curve was filed as active; the % refers to the signal ratio). In outline: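 Phospho-H2AX Ser139 measured by HTRF (ex 320 nm; em 665 and 620 nm) after 24 hr antibody incubation. Compounds, 15 concentrations, 0.76% DMSO, were applied to CHO-K1 cells for 3hr at 37C before lysis.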
A short description of assay [12]: qHTS assay to identify small molecule agonists of the hypoxia (HIF-1) signaling pathway (AID 1224846; active means well fitted activation curve with a large enough effect in the signal ratio in the repeat runs, not every such curve was filed as active; the % refers to the signal ratio). In outline:
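HRE-bla ME-180 beta-lactamase reporter cells in medium with 0.5% dialyzed FBS, pre-incubated 5 h then exposed to compounds 17 h at 37C, 5% CO2; reporter induction read with CCF4-AM FRET substrate.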

Assay [13] is described as follows: qHTS assay to identify small molecule agonists of H2AX - cell viability counter screen (AID 1224847; calls by dose curve; further: top concentration of the series differs between compounds; nearly all actives have a fitted effect of over 30% in size). In outline: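 We seed wild-type CHO-K1 cells overnight, treat them for 3 hr at 37C with compounds in 15-concentration series, and quantify remaining viability by CellTiter-Glo luminescence.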
Assay [14] is described as follows: qHTS assay to identify small molecule agonists of the estrogen related receptor (ERR) signaling pathway from Tox21 library (AID 1224849; calls by dose curve; further: nearly all actives have a fitted effect of over 15% in size). The note with it: ERR reporter cell line, ONE-Glo luciferase, 18 h; at 92.4 µM (top of the series) unless noted. In outline: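 ERR reporter cells (NTP line) pre-incubated 6 hours at 37 C, then exposed to compounds for 18 hours at 37 C. ONE-Glo luciferase luminescence was read after 30 minutes at room temperature.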

The nature of assay [15]: qHTS RealTime-Glo MT Cell Viability Assay in HepG2 cells - 24 hour (AID 1224867). Further: nearly all actives have a fitted effect of over 50% in size. In outline:
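Real-time, nonlytic viability: 600 HepG2 cells/well mixed with NanoLuc enzyme plus prosubstrate; 5 h settle, compound (DMSO) added by pintool; luminescence monitored over 40 h at 37 C.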

Assay [16] can be described thus: A CellTox Green Cytotoxicity Assay to monitor cytotoxicity in HEK293 cells - 0 hour (AID 1224869). Further: nearly all actives have a fitted effect of over 50% in size. In short, it runs like this:
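HEK293 cells, 600/well, were preincubated 5 hours and then exposed to compounds at 37 C for up to 40 hours. A cell-impermeant cyanine dye staining dead-cell DNA was read by fluorescence at 0, 8, 16, 24, 32 and 40 h time points.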

A short description of assay [17]: qHTS RealTime-Glo MT Cell Viability Assay in HepG2 cells - 40 hour (AID 1224870). Further: nearly all actives have a fitted effect of over 50% in size. In outline: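 Real-time viability: cells seeded at 600 per well together with NanoLuc and cell-permeant prosubstrate, compounds added after 5 h incubation. Luminescence tracked at 0, 8, 16, 24, 32 and 40 h of exposure.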
Assay [18] in a line: qHTS assay to identify small molecule antagonists of the estrogen related receptor (ERR) signaling pathway from Tox21 library - cell viability counter screen (AID 1224834). Further: nearly all actives have a fitted effect of over 30% in size. In short, it runs like this: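 ERR reporter cells, 2,000 per well, rested 6 h, then exposed to compound in DMSO for 17.5 hours at 37 C. Viability read as fluorescence after 30 min with CellTiter-Fluor.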

Assay [19] can be described thus: qHTS RealTime-Glo MT Cell Viability Assay in HEK293 cells - 32 hour (AID 1224868). In outline:
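Cells + reagent dispensed (600 cells/well, HEK293) → 5 h at 37 C/5% CO2 → 23 nL compound in DMSO pinned → 40 h at 37 C → luminescence read at 0, 8, 16, 24, 32, 40 h.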

A short description of assay [20]: qHTS assay to identify small molecule antagonists of the estrogen related receptor (ERR) signaling pathway from Tox21 library (AID 1224848). Further: nearly all actives have a fitted effect of over 50% in size. In short, it runs like this:
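Reading was by luminescence 30 min after ONE-Glo addition. Before that, ERR cells at 2,000 per well had rested 6 h at 37 C/5% CO2 and then received pin-tooled compounds in DMSO for 18 h at 37 C.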
On the % scale 0 is the no-effect control and ±100 the full control effect.

Thyrotropin receptor (Homo sapiens), sequence (P16473 whole entry, looked up): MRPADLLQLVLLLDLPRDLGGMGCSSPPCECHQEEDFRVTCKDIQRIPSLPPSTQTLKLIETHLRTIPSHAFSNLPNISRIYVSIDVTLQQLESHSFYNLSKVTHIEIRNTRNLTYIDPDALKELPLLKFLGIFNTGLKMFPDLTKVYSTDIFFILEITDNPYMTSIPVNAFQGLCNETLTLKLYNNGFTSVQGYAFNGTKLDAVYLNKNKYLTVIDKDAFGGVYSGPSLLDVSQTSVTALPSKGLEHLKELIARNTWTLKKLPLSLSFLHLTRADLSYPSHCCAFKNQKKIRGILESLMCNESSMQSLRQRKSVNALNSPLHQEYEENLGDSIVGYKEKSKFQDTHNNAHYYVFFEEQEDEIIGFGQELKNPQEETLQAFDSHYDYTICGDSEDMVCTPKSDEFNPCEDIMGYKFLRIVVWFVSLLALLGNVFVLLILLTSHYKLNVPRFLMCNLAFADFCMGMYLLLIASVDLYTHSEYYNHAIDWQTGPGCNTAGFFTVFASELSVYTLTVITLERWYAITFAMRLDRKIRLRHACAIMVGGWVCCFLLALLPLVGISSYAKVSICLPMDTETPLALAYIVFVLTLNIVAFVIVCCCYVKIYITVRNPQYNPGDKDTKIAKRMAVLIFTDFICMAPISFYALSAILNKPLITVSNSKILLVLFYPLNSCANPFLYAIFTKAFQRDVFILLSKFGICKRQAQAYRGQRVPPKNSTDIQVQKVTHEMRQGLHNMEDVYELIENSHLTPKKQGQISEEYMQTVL
Nuclear receptor subfamily 1 group I member 3 (Homo sapiens), sequence (Q14994 whole entry, looked up): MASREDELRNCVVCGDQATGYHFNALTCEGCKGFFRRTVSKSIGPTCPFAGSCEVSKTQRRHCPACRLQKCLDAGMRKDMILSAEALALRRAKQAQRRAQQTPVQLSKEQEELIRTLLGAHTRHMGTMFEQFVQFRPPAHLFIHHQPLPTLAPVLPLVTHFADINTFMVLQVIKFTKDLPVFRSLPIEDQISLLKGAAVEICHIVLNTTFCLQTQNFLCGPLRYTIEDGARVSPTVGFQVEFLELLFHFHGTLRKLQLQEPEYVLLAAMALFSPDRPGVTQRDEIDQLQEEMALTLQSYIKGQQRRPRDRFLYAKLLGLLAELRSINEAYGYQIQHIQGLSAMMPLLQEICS
Luciferin 4-monooxygenase (Photinus pyralis), sequence (P08659 whole entry, looked up): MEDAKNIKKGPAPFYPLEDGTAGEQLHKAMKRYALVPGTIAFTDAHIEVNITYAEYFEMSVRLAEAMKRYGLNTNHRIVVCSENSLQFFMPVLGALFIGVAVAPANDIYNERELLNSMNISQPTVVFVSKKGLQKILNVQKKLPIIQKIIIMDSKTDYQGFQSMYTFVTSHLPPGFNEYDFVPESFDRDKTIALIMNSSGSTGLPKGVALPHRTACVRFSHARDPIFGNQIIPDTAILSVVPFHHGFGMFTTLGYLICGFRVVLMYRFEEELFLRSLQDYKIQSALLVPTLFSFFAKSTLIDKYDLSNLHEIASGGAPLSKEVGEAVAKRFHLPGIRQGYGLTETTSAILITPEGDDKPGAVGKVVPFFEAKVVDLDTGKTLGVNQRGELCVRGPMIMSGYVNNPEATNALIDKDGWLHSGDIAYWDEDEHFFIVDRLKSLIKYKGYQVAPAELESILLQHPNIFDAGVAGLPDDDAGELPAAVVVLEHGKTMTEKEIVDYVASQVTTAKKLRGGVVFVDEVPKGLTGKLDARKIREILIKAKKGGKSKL

On to `N#CCNCC#N`, for which the Potency result in assay [1], in [2], in [3], in assay [4], in [5] and in assay [6] was “inactive” each time. For the same compound, the Potency entry in assay [7], in assay [9], in assay [10], in assay [11], in assay [13] and in [15] was “inactive” throughout. Moreover, the Potency entry in assay [16] and in [17] was “inactive” each time. Moreover, the outcome in assay [8] and in [12] was inactive. Further, the activity change, positive = activation in assay [14] was 2.04%.
Take `Nc1ccccc1Cl`: the Potency result in assay [18], in [2], in assay [4], in assay [5], in assay [6] and in [9] was “inactive” each time. In addition, the Potency entry in assay [10], in assay [11], in assay [13], in [15], in [19] and in assay [17] was “inactive” in each case. For the same compound, the compound was called inactive in [12].
Take `C[C@]12CC[C@H]3[C@@H](CC=C4C[C@@H](O)CC[C@@]43C)[C@@H]1CC[C@@H]2O`: the Potency result in assay [18], in assay [2], in assay [3], in [6], in assay [10] and in assay [11] was “inactive” each time. The Potency result in assay [13], in [15], in [16] and in assay [17] was “inactive” in each case.
On to `CNC(=O)N(C)c1nc2ccccc2s1`, for which the Potency in [1] is 35.6 µM (active); in assay [5], 24.3 µM (active). Moreover, the Potency result in assay [2], in [3], in assay [4], in [6], in assay [7] and in assay [9] was “inactive” in each case. The Potency entry in [10], in [11], in assay [13], in assay [15], in assay [19] and in assay [16] was “inactive” throughout. Besides, the Potency result in [17] was “inactive”. The result in [12] was inactive. In assay [14], the activity change, positive = activation is 89.8% (active).
For the compound `CCOP(=S)(OCC)Oc1ncn(-c2ccccc2)n1`, the Potency entry in [18], in assay [2], in assay [4], in assay [6], in assay [10] and in [11] was “inactive” in each case. Also, the Potency result in assay [15], in assay [16] and in assay [17] was “inactive” each time. In addition, the Potency in assay [5] was 30.6 µM (active). Further, in assay [12], the result was inactive.
Turning to `CNC(=O)Oc1cccc(C(C)C)c1`, the Potency result in assay [18], in [2], in assay [3], in assay [4], in assay [6] and in assay [9] was “inactive” each time. The Potency result in assay [10], in assay [11], in assay [15], in assay [19], in assay [16] and in assay [17] was “inactive” each time. Also, the result in [12] was inactive.
As for `CCOP(=S)(OCC)Oc1cc(-c2ccccc2)on1`, the Potency entry in assay [18], in [2], in [3], in assay [4], in assay [6] and in assay [10] was “inactive” each time. The Potency result in assay [11], in [13], in [15] and in [17] was “inactive” in each case. Further, the Potency in [5] is 34.4 µM (active). In addition, in assay [12], the compound was called inactive.
As to `COC(=O)COc1ccc(Cl)cc1Cl`, the Potency result in [18], in assay [2], in assay [3], in assay [6], in assay [7] and in assay [10] was “inactive” in each case. The Potency result in assay [11], in assay [20], in assay [15], in [19], in [16] and in assay [17] was “inactive” in each case. The call in assay [8] and in [12] was inactive. In addition, in [14], the activity change, positive = activation was 8.64%.
Take `CCCCOP(=O)(O)OCCCC`: the Potency entry in [18], in assay [2], in assay [3], in [6], in assay [9] and in [10] was “inactive” throughout. The Potency entry in assay [15], in [19], in assay [16] and in [17] was “inactive” throughout. Also, the outcome in [12] was inactive.

For the origin of these results see PubChem BioAssay (Tox21).
